PubChem BioAssay (NCATS)
Where “and” joins values, the source holds several entries; their conditions need not be identical. Identical values can stand only once. Inconclusive results are not listed. Calls of active or inactive are those of the source. The call rests on the fitted dose curve; in most records, active means well fitted activation curve with a large enough effect; inconclusive means small, poorly fitted or top-dose-only effect; inactive means no such curve, though single readings can be large or run the other way.

What follows are compounds tested against Cellular tumor antigen p53 (Homo sapiens) (UniProt P04637) (assay: Primary qHTS for small molecule compounds that upregulate eGFP-tagged delta133p53alpha (in N-terminal) cells. (AID 2060322;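 further: series mostly up to about 56 µM; 0% = DMSO vehicle and 100% = reference activator; nearly all actives have a fitted effect of over 75% in size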)). Settings: NCI-H358 eGFP-delta133p53alpha fluorescence, 24 h; activation: active compounds read high.
Chain of Cellular tumor antigen p53 (Homo sapiens) (P04637 whole entry, looked up): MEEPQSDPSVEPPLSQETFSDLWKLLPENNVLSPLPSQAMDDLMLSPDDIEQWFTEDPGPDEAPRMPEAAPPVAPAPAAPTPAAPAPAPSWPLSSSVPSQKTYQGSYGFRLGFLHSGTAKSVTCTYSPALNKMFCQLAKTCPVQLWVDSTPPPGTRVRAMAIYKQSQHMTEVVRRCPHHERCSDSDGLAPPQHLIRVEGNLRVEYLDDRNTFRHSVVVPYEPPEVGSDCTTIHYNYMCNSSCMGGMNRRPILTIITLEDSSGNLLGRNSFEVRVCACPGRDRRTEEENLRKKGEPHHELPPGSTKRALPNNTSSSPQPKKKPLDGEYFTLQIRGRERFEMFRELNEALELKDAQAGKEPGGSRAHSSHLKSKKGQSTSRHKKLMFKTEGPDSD
Procedure, shortened: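 NCI-H358 cells pre-induced 24 h with 10 ng/ml doxycycline to express N-terminal eGFP-delta133p53alpha, then dosed 24 h at 37C without doxycycline; fixed, Hoechst-stained, GFP intensity by laser scanning cytometry, normalized to DMSO (0%) and 57.5 uM 5-azacytidine (100%).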

Compound	activation
CO[C@@H]1[C@H](N(C)C(=O)c2ccccc2)C[C@H]2O[C@]1(C)n1c3ccccc3c3c4c(c5c6ccccc6n2c5c31)C(=O)NC4	25.1% (inactive)
NC(=O)c1ccc(I)c([N+](=O)[O-])c1	13.8% (inactive)
CC(C)c1ccc2oc3nc(N)c(C(=O)O)cc3c(=O)c2c1	16.6% (inactive) and 7.34% (inactive)
c1coc(CNc2ncnc3nc[nH]c23)c1	-14.3% (inactive)
CC(=O)Oc1cc2c(s1)CCN(C(C(=O)C1CC1)c1ccccc1F)C2 (configuration not stated)	29.4% (inactive)
CCCCCCOC(=O)NC(=N)c1ccc(NCc2nc3cc(C(=O)N(CCC(=O)OCC)c4ccccn4)ccc3n2C)cc1	-36.8% (inactive)
COc1cc([C@H]2Oc3cc([C@H]4Oc5cc(O)cc(O)c5C(=O)[C@@H]4O)ccc3O[C@@H]2CO)ccc1O	-20.1% (inactive)
COc1ccc(-c2coc3cc(O)cc(O)c3c2=O)cc1	22.8% (inactive)
CCC(c1ccc(O)cc1)C(CC)c1ccc(O)cc1 (configuration not stated)	3.07% (inactive)
CNC(=O)[C@H](Cc1ccccc1)NC(=O)[C@H](CC(C)C)[C@H](CSc1cccs1)C(=O)NO	-8.09% (inactive)
CCC(C)(C)C(=O)O[C@H]1C[C@@H](C)C=C2C=C[C@H](C)[C@H](CC[C@@H]3C[C@@H](O)CC(=O)O3)[C@H]21	-16.4% (inactive) and -15.4% (inactive)
CC(C)Oc1ccc2c(=O)c(-c3ccccc3)coc2c1	-6.21% (inactive) and -9.21% (inactive) and 6.6% (inactive)
